Test [1] in a line: optical density shifts of acrAB sulA E. coli – strain DRC41, OD650, 48 h, E. coli filamentation inducer project, primary screen (AID 1152).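 Also: E. coli MC1000 strain DRC41 lacking acrAB efflux pump and sulA.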 The conditions noted are these: higher = more signal, called active from +8 up or from −8 down.
Test [2] can be described thus: probe aLefty1 binding on compound microarray – biochemical, small-molecule microarray, 635/667 nm fluorescence, primary screen (AID 1153).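 Also: score merges spot fluorescence with signal-to-noise ratio from the scanned slide images.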 The conditions noted are these: higher = more signal.
Test [3] is described as follows: plasmodial surface anion channel blockers, osmotic lysis – cell-based, P. falciparum Indochina, OD700, 1 h, primary screen (AID 1154). The note with it: P. falciparum Indochina infected RBC osmotic lysis, higher = more signal, called active from +8 up or from −8 down.
The nature of test [4]: plasmodial surface anion channel blockers, osmotic lysis – cell-based, P. falciparum Indochina, OD700, 2 h, primary screen (AID 1155).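 Also: lysis reports solute entry through the parasite surface anion channel PSAC.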 The conditions noted are these: P. falciparum Indochina infected erythrocytes, higher = more signal, called active from +8 up or from −8 down.
Test [5] in a line: changes in parasitized red cell lysis, either direction – P. falciparum Indochina, OD700, 3 h, PSAC antagonist project, primary screen (AID 1156). The conditions noted are these: P. falciparum-infected erythrocytes, osmotic lysis, higher = more signal, called active from +8 up or from −8 down.
Test [6] is described as follows: plasmodial surface anion channel blockers, osmotic lysis – cell-based, P. falciparum Indochina, OD700, 18 h, primary screen (AID 1157). The note with it: P. falciparum Indochina infected erythrocytes, osmotic lysis OD700, 18 h; higher = more signal, called active from +8 up or from −8 down.
The nature of test [7]: S6 kinase pathway phospho-S6 level changes – cell-based, A549, cytoblot, luminescence, serum-stimulated, primary screen (AID 1158).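 Also: serum-stimulated A549 lung adenocarcinoma cells; signal is phosphorylated S6 detected by cytoblot immunostaining with HRP secondary.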 The conditions noted are these: 5 h, higher = more signal.
Test [8] concerns the target NADPH oxidase 2 (Homo sapiens) (UniProt P04839). In words: compounds shifting NOX2 Amplex Red fluorescence – cell-based, HEK293-NOX2, PMA-stimulated, NOX inhibitor project, primary screen (AID 1159). Also: test concentration not given here. The note with it: 45 min, higher = more signal, called active from +8 up or from −8 down.
The target in test [9] is NADPH oxidase 4 (Homo sapiens) (UniProt Q9NPH5). As to the kind of experiment: compounds shifting NOX4 Amplex Red fluorescence – cell-based, HEK293-NOX4, tetracycline-induced, NOX inhibitor project, primary screen (AID 1160). The conditions noted are these: HEK293-NOX4, Amplex Red H2O2 fluorescence, 45 min; higher = more signal, called active from +8 up or from −8 down.
In test [10] the target is NADPH oxidase 5 (Homo sapiens) (UniProt Q96PH1). As to the kind of experiment: compounds shifting NOX5 Amplex Red fluorescence – cell-based, HEK293-NOX5, NOX inhibitor project, primary screen (AID 1161). The conditions noted are these: HEK293-NOX5, ionomycin, 45 min, higher = more signal.
Test [11] is described as follows: compound effects on lung adenocarcinoma cell viability – A549, calcein-AM fluorescence, 48 h, basal, profiling panel (AID 1162). Also: test concentration not given here. The conditions noted are these: higher = more signal.
A short description of test [12]: compound effects on differentiated 3T3-L1 adipocyte viability – cell-based, 3T3-L1 adipocytes, calcein-AM fluorescence, 48 h, basal, profiling panel (AID 1163). Also: test concentration not given here. The conditions noted are these: 3T3-L1 adipocytes viability, higher = more signal.
The nature of test [13]: compound effects on hepatocellular carcinoma cell viability – HepG2, calcein-AM fluorescence, 48 h, basal, profiling panel (AID 1164). Also: test concentration not given here. The note with it: higher = more signal.
The nature of test [14]: compound effects on multiple myeloma cell viability – MM1S, calcein-AM fluorescence, 48 h, basal, profiling panel (AID 1165). Also: test concentration not given here. The conditions noted are these: higher = more signal.
A short description of test [15]: calcein-AM signal in unstimulated myeloma cells – cell-based, calcein-AM fluorescence, 48 h, PK04 Diversity Set, profiling panel (AID 1166).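 Also: cells grown under basal conditions without added stimulus; test concentration not given here.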 The conditions noted are these: RPMI8226 myeloma viability, higher = more signal.
Test [16] in a line: JC-1 mitochondrial signal, unstimulated HepG2 cells – cell-based, JC-1 fluorescence, 24 h, 100 nL compound, profiling panel (AID 1167). Also: test concentration not given here. The note with it: HepG2 mitochondrial potential, higher = more signal.
The nature of test [17]: JC-1 mitochondrial signal, unstimulated adipocytes – cell-based, JC-1 fluorescence, 3T3-L1 adipocytes, 24 h, 100 nL compound, profiling panel (AID 1168). Also: test concentration not given here. The note with it: JC-1 mitochondrial fluorescence, higher = more signal, called active from +8 up or from −8 down.
A short description of test [18]: JC-1 mitochondrial signal, unstimulated myeloma cells – cell-based, JC-1 fluorescence, RPMI8226, 24 h, 100 nL compound, profiling panel (AID 1169). Also: test concentration not given here. The note with it: JC-1 mitochondrial potential fluorescence, higher = more signal.
Test [19] in a line: JC-1 mitochondrial signal, unstimulated MM1S myeloma – cell-based, JC-1 fluorescence, 24 h, 100 nL compound, profiling panel (AID 1170). Also: test concentration not given here. The conditions noted are these: MM1S mitochondrial potential, higher = more signal.
The nature of test [20]: resazurin metabolic signal in A549 cells – cell-based, resazurin fluorescence, 24 h, PK04 Diversity Set, profiling panel (AID 1171). Also: test concentration not given here. The note with it: A549 viability, higher = more signal, called active from +8 up or from −8 down.

We go through five molecules from PubChem BioAssay.

Activity calls are given as the source filed them.

Chain of NADPH oxidase 4 (Homo sapiens) (Q9NPH5 whole entry, looked up): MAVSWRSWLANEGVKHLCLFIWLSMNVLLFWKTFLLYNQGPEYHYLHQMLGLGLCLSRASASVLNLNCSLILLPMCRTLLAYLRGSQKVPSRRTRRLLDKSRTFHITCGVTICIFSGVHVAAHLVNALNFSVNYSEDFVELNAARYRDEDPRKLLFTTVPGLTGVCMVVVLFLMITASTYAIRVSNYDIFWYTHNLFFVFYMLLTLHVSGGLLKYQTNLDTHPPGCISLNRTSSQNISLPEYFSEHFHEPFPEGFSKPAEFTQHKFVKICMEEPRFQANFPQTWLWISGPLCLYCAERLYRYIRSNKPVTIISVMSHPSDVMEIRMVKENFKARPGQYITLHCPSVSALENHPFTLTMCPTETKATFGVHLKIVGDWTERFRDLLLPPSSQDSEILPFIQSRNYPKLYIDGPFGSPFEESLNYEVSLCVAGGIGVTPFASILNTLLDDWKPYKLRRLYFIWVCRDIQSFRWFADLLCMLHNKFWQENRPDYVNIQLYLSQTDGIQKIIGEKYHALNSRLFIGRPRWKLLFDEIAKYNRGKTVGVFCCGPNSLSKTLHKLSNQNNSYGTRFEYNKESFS
Chain of NADPH oxidase 2 (Homo sapiens) (P04839 whole entry, looked up): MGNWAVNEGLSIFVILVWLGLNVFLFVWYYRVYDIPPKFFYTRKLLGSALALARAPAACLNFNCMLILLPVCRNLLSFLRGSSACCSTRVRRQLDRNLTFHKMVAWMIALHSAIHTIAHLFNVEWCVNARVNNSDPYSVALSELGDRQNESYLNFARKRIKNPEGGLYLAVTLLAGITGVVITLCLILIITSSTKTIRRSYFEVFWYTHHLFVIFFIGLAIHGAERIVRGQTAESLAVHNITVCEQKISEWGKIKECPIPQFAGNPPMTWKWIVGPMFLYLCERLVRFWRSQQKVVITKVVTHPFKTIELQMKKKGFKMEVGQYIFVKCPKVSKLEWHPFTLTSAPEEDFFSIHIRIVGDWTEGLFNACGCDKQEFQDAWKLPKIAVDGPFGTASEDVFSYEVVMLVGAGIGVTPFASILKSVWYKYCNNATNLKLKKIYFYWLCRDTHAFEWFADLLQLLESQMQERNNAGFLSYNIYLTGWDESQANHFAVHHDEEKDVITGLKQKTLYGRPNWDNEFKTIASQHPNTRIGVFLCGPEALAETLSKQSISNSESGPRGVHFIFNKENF
Chain of NADPH oxidase 5 (Homo sapiens) (Q96PH1 whole entry, looked up): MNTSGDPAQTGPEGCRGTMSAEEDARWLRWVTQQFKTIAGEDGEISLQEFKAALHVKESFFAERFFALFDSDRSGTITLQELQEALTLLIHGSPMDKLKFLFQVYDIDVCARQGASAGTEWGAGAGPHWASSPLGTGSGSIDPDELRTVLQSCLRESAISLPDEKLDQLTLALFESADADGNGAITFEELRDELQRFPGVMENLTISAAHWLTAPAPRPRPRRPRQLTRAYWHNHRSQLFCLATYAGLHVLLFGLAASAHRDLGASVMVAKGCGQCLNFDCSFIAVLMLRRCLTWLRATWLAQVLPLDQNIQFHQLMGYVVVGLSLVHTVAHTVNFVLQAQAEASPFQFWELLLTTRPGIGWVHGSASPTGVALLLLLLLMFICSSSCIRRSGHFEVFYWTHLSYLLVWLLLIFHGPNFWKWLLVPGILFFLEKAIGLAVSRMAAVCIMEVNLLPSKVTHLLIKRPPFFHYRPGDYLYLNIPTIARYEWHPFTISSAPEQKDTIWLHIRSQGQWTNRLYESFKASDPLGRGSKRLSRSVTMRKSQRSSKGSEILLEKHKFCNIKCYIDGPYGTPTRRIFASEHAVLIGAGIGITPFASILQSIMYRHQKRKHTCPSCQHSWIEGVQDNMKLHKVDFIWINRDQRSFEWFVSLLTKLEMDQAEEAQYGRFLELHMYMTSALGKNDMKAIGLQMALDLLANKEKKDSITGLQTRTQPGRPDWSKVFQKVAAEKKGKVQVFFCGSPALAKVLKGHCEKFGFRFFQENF

As for `CCOC(=O)C[C@H]1[C@H](OC(=O)c2ccc(C(=O)c3ccccc3)cc2)[C@@H](NC(=O)c2ccc(-c3ccccc3)cc2)c2cc(OCCCO)ccc2N1C(=O)c1ccc2ccccc2n1`, the z-score is 2.25 (inactive) in test [1]; 5.21 (inactive) in [3]; 0.485 (inactive) in test [4]; 0.464 (inactive) in test [5]; 0.407 (inactive) in [6]; 0.756 in test [7]. The z-score in [8] was -1.46 (inactive); in test [9] it was 0.424 (inactive); in test [10], 0.216; in test [11] it was 1.03; in test [12] it was 1.44; in test [13] it was 1.35. For the same molecule, the z-score was 0.598 in test [14]; 1.08 in [15]; 1.92 in [16]; 1.98 (inactive) in [17]; 0.611 in test [18]; -1.18 in test [19]. In test [20], the z-score was 0.336 (inactive). The composite z-score in test [2] was -0.118.
As to `CC1CC/C=C\[C@H]2OC34C=CCN(Cn5nnc6ccccc65)C(=O)[C@H]3N(CCO)C(=O)[C@@H]4C2C(=O)O1` (stereo not given in full), the z-score in [1] was 2.49 (inactive); in [3], 2.87 (inactive); in [4] it was 0.218 (inactive); in test [5], -1.23 (inactive); in [6] it was -0.752 (inactive); in test [7], 1.03. Also, the z-score was 1.44 (inactive) in test [8]; 0.285 (inactive) in test [9]; 2.67 in test [10]; -0.338 in [11]; 1.11 in test [12]; -0.447 in test [13]. Besides, the z-score was 0.0362 in test [14]; 0.134 in test [15]; -0.153 in [16]; -0.798 (inactive) in test [17]; 0.691 in test [18]; 0.206 in test [19]. In addition, the z-score in test [20] was 0.676 (inactive). In test [2], this molecule showed a composite z-score of -0.155.
With `C=CC[C@@H]1C=C[C@H](ON=C(C)CCN2CCc3nc(CC)c(CC)cc3C2)[C@@H](CO)O1`, the z-score in test [1] was 0.31 (inactive); in [3], 2.65 (inactive); in test [4], 0.37 (inactive); in test [5] it was 0.412 (inactive); in test [6], 0.294 (inactive); in test [7], -1.15. The z-score is -1.24 (inactive) in [8]; 0.492 (inactive) in test [9]; 1.82 in test [10]; 1.36 in test [11]; 1.06 in [12]; -1.47 in test [13]. Also, the z-score in test [14] is -0.727; in test [15], 0.121; in test [16], 3.09; in test [17], -1.31 (inactive); in [18], 0.0868; in test [19], -0.587. The z-score in test [20] is 0.097 (inactive). Further, the composite z-score in test [2] came out at 0.288.
As for `CCN1C(=O)[C@H]2[C@H]3[C@H](O)[C@H](O)CC(=NOCC=C(C)CCC=C(C)C)[C@H]3CC[C@H]2C1=O`, the z-score in test [1] is 0.376 (inactive); in test [3], 0.955 (inactive); in test [4], -0.506 (inactive); in test [5] it was -0.527 (inactive); in [6], -0.163 (inactive); in test [7], -0.0053. In addition, the z-score in [8] was -0.516 (inactive); in test [9], 0.301 (inactive); in test [10], -1.52; in test [11], -0.107; in [12], 0.393; in test [13], -0.118. Besides, the z-score in [14] is 0.805; in test [15], 0.169; in test [16], -0.702; in test [17], 0.0735 (inactive); in [18] it was 0.568; in test [19] it was 0.0613. For the same molecule, the z-score in test [20] is -1.01 (inactive). In [2], this molecule displayed a composite z-score of -0.0518.
Regarding `COC(=O)[C@@]1(Cc2ccc(F)cc2)[C@H]2c3cc(C(=O)N(C)C)n(Cc4ccc(OC)c(OC)c4)c3C[C@H]2CN1C(=O)c1ccccc1`, the z-score in [1] was -1.19 (inactive); in test [3], 0.933 (inactive); in test [4], -0.512 (inactive); in test [5], 0.746 (inactive); in test [6], -1.37 (inactive); in test [7] it was 2.19. For the same molecule, the z-score in [8] was -3.29 (inactive); in [9], -1.97 (inactive); in test [10], -4.09; in [11], -0.74; in test [12], 0.272; in [13], -1.36. Moreover, the z-score in test [14] is -1.13; in test [15], -2.04; in [16] it was 0.594; in [17], -0.512 (inactive); in [18] it was 0.0709; in [19], -0.7. In addition, the z-score in test [20] is -0.507 (inactive). In test [2], this molecule showed a composite z-score of 0.109.
